# Assay results published in PubChem BioAssay.
# Active and inactive are the calls of the source. Unless noted, no rule for the calls is given here.
# What was measured:
# [1] = test system: Wnt5a (protein binding on small-molecule microarray); experiment: small molecules binding Wnt5a protein – biophysical, small-molecule microarray, 635/667 nm fluorescence, primary screen (AID 1142); details: 635 nm fluorescence, higher = more signal;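 also: fluorescence read at 667 nm with signal to noise per printed feature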
# [2] = ATP-based viability of Huh7 replicon cells – cell-based, CellTiter-Glo luminescence, basal, 48 h, cytotoxicity control for HCV replication inhibitor project, primary screen (AID 1143); details: higher = more signal, called active from +8 up or from −8 down;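 also: Huh7 hepatoma cells carrying a hepatitis C replication reporter with no stimulus; test concentration not given here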
# [3] = Pseudomonas biofilm growth suppression – PAO1 strain, BacTiter-Glo luminescence, LB-PBS, primary screen (AID 1144); details: P. aeruginosa PAO1 biofilm, 12 h, higher = more signal
# [4] = basal CRE-LacZ reporter activity in PC12 – cell-based, unstimulated, primary screen (AID 1145); details: no forskolin, luminescence, 4.5 h, higher = more signal, called active from +8 up or from −8 down
# [5] = forskolin-driven CRE-LacZ activity in PC12 – cell-based, CRE-LacZ reporter, forskolin-stimulated, primary screen (AID 1146); details: luminescence, 4.5 h, higher = more signal, called active from +8 up or from −8 down;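 also: PC12 cells with 6xCRE LacZ reporter stimulated by forskolin 10 µM; beta-galactosidase reporter signal reflecting CREB driven transcription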
# [6] = target: Streptavidin (Streptomyces avidinii) (UniProt P22629); experiment: compounds binding control protein streptavidin – biophysical, small-molecule microarray, 635/667 nm fluorescence, artefact control for SMM compound annotation, primary screen (AID 1147); details: higher = more signal;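 also: signal reflects streptavidin binding to arrayed compounds as a control protein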
# Streptavidin (Streptomyces avidinii), sequence (P22629 whole entry, looked up): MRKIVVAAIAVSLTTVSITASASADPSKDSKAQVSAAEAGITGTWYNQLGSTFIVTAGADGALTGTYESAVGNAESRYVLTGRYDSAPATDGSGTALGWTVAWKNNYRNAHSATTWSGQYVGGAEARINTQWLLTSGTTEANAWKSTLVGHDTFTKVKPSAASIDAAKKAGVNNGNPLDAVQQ
# [7] = probe aInhba binding on compound microarray – biochemical, small-molecule microarray, 635/667 nm fluorescence, primary screen (AID 1148); details: higher = more signal;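 also: score merges 667nm spot fluorescence with signal-to-noise for antibody binding to printed compounds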
# Torsin-1A (Homo sapiens) [8] = target: Torsin-1A (Homo sapiens) (UniProt O14656); experiment: TOR1A wild-type binding on microarray – cell lysate, small-molecule microarray, lysate, 635/667 nm, primary screen (AID 1149); details: COS7 hTOR1A-WT lysate, 635 nm fluorescence, higher = more signal
# Torsin-1A (Homo sapiens), sequence (O14656 whole entry, looked up): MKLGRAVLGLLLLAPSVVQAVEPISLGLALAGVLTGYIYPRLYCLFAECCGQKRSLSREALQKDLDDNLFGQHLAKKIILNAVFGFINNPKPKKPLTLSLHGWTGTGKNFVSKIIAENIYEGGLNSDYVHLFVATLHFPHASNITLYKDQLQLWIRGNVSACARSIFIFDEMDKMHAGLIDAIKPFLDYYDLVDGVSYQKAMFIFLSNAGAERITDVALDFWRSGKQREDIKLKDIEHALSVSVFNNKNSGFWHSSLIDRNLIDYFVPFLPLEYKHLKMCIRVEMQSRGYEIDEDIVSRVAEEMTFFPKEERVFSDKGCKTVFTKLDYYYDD
# Torsin-1A (Homo sapiens) [9] = target: Torsin-1A (Homo sapiens) (UniProt O14656); experiment: torsin A mutant lysate binding on microarrays – cell lysate, small-molecule microarray, COS7 lysate, 635/667 nm fluorescence, primary screen (AID 1150); details: COS7 hTOR1A mutant lysate, 635 nm fluorescence, higher = more signal;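 also: score pools 667 nm emission and signal to noise measuring lysate protein binding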
# [10] = test system: Sonic hedgehog protein (Shh); experiment: Sonic hedgehog microarray binding compounds – biochemical, small-molecule microarray, 635/667 nm fluorescence, primary screen (AID 1151); details: 635 nm fluorescence, higher = more signal;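 also: Shh protein binding to compounds spotted on small-molecule microarray slides; score combines spot fluorescence intensity with signal-to-noise across triplicate slides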
# [11] = optical density shifts of acrAB sulA E. coli – strain DRC41, OD650, 48 h, E. coli filamentation inducer project, primary screen (AID 1152); details: higher = more signal, called active from +8 up or from −8 down;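 also: E. coli MC1000 strain DRC41 lacking acrAB efflux pump and sulA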
# [12] = probe aLefty1 binding on compound microarray – biochemical, small-molecule microarray, 635/667 nm fluorescence, primary screen (AID 1153); details: higher = more signal;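 also: score merges spot fluorescence with signal-to-noise ratio from the scanned slide images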
# [13] = plasmodial surface anion channel blockers, osmotic lysis – cell-based, P. falciparum Indochina, OD700, 1 h, primary screen (AID 1154); details: P. falciparum Indochina infected RBC osmotic lysis, higher = more signal, called active from +8 up or from −8 down
# [14] = plasmodial surface anion channel blockers, osmotic lysis – cell-based, P. falciparum Indochina, OD700, 2 h, primary screen (AID 1155);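 also: lysis reports solute entry through the parasite surface anion channel PSAC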; details: P. falciparum Indochina infected erythrocytes, higher = more signal, called active from +8 up or from −8 down
# [15] = changes in parasitized red cell lysis, either direction – P. falciparum Indochina, OD700, 3 h, PSAC antagonist project, primary screen (AID 1156); details: P. falciparum-infected erythrocytes, osmotic lysis, higher = more signal, called active from +8 up or from −8 down
# [16] = plasmodial surface anion channel blockers, osmotic lysis – cell-based, P. falciparum Indochina, OD700, 18 h, primary screen (AID 1157); details: P. falciparum Indochina infected erythrocytes, osmotic lysis OD700, 18 h; higher = more signal, called active from +8 up or from −8 down
# [17] = S6 kinase pathway phospho-S6 level changes – cell-based, A549, cytoblot, luminescence, serum-stimulated, primary screen (AID 1158); details: 5 h, higher = more signal;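 also: serum-stimulated A549 lung adenocarcinoma cells; signal is phosphorylated S6 detected by cytoblot immunostaining with HRP secondary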
# [18] = target: NADPH oxidase 2 (Homo sapiens) (UniProt P04839); experiment: compounds shifting NOX2 Amplex Red fluorescence – cell-based, HEK293-NOX2, PMA-stimulated, NOX inhibitor project, primary screen (AID 1159); details: 45 min, higher = more signal, called active from +8 up or from −8 down; also: test concentration not given here
# NADPH oxidase 2 (Homo sapiens), sequence (P04839 whole entry, looked up): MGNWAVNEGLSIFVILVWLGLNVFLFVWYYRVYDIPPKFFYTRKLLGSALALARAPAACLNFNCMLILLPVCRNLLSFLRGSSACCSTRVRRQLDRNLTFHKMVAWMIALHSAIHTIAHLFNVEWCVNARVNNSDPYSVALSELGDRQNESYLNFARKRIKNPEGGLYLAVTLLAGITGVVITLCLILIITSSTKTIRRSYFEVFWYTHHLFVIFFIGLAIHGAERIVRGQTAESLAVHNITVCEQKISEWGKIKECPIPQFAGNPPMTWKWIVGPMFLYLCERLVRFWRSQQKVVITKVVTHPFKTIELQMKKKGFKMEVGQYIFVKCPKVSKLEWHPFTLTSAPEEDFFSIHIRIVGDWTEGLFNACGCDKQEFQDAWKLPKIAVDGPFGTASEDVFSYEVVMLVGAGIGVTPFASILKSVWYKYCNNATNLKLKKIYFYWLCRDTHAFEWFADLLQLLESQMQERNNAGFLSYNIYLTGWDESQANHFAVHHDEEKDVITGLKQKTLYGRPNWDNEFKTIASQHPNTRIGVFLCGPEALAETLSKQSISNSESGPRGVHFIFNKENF
# [19] = target: NADPH oxidase 4 (Homo sapiens) (UniProt Q9NPH5); experiment: compounds shifting NOX4 Amplex Red fluorescence – cell-based, HEK293-NOX4, tetracycline-induced, NOX inhibitor project, primary screen (AID 1160); details: HEK293-NOX4, Amplex Red H2O2 fluorescence, 45 min; higher = more signal, called active from +8 up or from −8 down
# NADPH oxidase 4 (Homo sapiens), sequence (Q9NPH5 whole entry, looked up): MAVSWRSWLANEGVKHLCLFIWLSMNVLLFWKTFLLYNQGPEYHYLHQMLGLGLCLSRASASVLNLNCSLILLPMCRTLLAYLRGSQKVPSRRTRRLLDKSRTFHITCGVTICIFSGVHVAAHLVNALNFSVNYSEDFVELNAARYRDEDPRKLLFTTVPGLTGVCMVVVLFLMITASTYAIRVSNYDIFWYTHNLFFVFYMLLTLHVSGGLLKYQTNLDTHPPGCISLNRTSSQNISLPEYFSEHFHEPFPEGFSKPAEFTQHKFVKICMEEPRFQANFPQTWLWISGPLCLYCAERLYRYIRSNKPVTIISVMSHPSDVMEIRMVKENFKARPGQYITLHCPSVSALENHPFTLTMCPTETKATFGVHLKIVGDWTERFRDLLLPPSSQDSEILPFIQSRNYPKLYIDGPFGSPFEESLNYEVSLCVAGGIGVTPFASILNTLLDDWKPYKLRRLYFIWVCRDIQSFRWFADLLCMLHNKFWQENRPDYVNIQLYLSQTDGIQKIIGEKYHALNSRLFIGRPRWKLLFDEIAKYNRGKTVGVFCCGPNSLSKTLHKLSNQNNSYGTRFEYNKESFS
# [20] = target: NADPH oxidase 5 (Homo sapiens) (UniProt Q96PH1); experiment: compounds shifting NOX5 Amplex Red fluorescence – cell-based, HEK293-NOX5, NOX inhibitor project, primary screen (AID 1161); details: HEK293-NOX5, ionomycin, 45 min, higher = more signal
# NADPH oxidase 5 (Homo sapiens), sequence (Q96PH1 whole entry, looked up): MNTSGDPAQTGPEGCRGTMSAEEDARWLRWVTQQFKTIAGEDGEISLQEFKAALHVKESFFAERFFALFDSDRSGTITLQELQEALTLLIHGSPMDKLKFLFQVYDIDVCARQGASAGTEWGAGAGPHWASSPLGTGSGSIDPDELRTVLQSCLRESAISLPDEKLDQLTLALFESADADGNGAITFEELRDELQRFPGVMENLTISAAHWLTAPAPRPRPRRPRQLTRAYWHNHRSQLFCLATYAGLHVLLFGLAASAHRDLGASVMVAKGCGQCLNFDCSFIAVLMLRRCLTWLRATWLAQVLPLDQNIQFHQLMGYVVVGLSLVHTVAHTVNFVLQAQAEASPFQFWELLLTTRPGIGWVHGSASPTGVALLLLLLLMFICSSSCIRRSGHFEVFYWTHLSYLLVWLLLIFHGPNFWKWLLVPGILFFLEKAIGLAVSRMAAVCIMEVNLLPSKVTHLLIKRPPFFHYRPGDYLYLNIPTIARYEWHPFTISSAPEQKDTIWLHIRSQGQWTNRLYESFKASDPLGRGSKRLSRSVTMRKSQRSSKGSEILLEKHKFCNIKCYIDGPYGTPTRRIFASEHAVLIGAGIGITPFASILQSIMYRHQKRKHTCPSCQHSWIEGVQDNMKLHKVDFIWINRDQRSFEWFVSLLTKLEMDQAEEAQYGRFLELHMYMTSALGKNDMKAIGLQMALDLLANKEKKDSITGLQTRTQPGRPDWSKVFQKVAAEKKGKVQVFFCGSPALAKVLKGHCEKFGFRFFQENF
Structure (SMILES),composite z-score [1],z-score [2],z-score [3],z-score [4],z-score [5],composite z-score [6],composite z-score [7],composite z-score (Torsin-1A (Homo sapiens) [8]),composite z-score (Torsin-1A (Homo sapiens) [9]),composite z-score [10],z-score [11],composite z-score [12],z-score [13],z-score [14],z-score [15],z-score [16],z-score [17],z-score [18],z-score [19],z-score [20]
C=CCN1Cc2ccccc2[C@H]2OC(c3ccc(OCCCO)cc3)=N[C@@]2(CCS(=O)(=O)c2ccccc2)C1=O,1.07,-2.3 (inactive),0.477 (inactive),1.44 (inactive),-1.27 (inactive),0.22,0.275,0.695,1.26,1.28,-0.028 (inactive),0.607,30.4 (active),27.2 (active),1.47 (inactive),6 (inactive),-0.272,-0.697 (inactive),1.93 (inactive),0.119
CC(C)c1nc2cc(Br)ccc2c(=O)o1,0.432,-0.232 (inactive),-0.523 (inactive),-0.348 (inactive),-0.524 (inactive),0.632,-0.0736,0.0358,0.244,0.116,0.537 (inactive),0.202,2.79 (inactive),0.153 (inactive),0.958 (inactive),0.303 (inactive),-0.228,-0.421 (inactive),-0.0107 (inactive),0.118
COc1ccc(C(O)C2C=CC3C(=O)NC(=O)C3N2Nc2ccc(Cl)cc2Cl)c2ccccc12 (stereo not given),-0.181,-1.74 (inactive),-1.13 (inactive),1.01 (inactive),-0.525 (inactive),0.767,-0.0757,-0.392,0.275,0.461,-0.866 (inactive),0.379,2.37 (inactive),1.44 (inactive),-0.46 (inactive),1.78 (inactive),-0.101,-0.0689 (inactive),-5.63 (inactive),-1.58
O=C1O[C@H](c2ccccc2)[C@H](c2ccccc2)N2[C@H]1[C@@H](C(=O)N1CCN(c3ncccn3)CC1)[C@]1(C(=O)Nc3ccc(C#CCCO)cc31)[C@H]2c1ccc(O)cc1,0.313,-0.522 (inactive),-0.218 (inactive),0.0653 (inactive),0.253 (inactive),1.05,0.0111,0.161,0.0065,0.429,-0.951 (inactive),0.208,1.28 (inactive),0.436 (inactive),1.2 (inactive),0.0991 (inactive),0.201,0.84 (inactive),0.722 (inactive),1.41
O=C1C2C=CC(C(O)c3c(F)cccc3Cl)N(Nc3ccc([N+](=O)[O-])cc3)C2C(=O)N1c1ccccc1 (stereo not given),0.469,-1.39 (inactive),-1.44 (inactive),-0.0787 (inactive),0.329 (inactive),1.26,0.142,0.414,1.03,1.01,-0.262 (inactive),0.218,30 (active),21 (active),2.34 (inactive),1.76 (inactive),-0.24,-1.5 (inactive),-2.29 (inactive),-1.9
C=CCC(OC(C)=O)[C@@H]1[C@@H](N(Cc2cc3ccccc3o2)C(=O)c2cccc3ccccc23)c2cc(OCCCO)ccc2N1C(=O)c1ccc2ccccc2n1 (stereo not given in full),0.0394,-1.35 (inactive),-0.399 (inactive),2.6 (inactive),-0.273 (inactive),0.0002,-0.0131,0.866,-0.661,0.151,0.595 (inactive),-0.239,1.53 (inactive),0.26 (inactive),0.266 (inactive),0.506 (inactive),0.231,0.889 (inactive),-0.605 (inactive),-1.64
C[N+](C)(C)CCCC[C@@H]1NC(=O)[C@H]2C[C@@H](C(=O)NCCCCCNC(=O)CS)[C@@H](c3cccc(OCCO)c3)N2C1=O,0.0448,-0.907 (inactive),0.236 (inactive),0.13 (inactive),0.487 (inactive),0.474,-0.176,0.116,0.653,0.602,0.19 (inactive),0.144,1.59 (inactive),-0.0251 (inactive),-0.89 (inactive),0.204 (inactive),-0.0362,1.94 (inactive),0.816 (inactive),1.35
C=CC1c2cc(O)c(OC)cc2CCN1C (stereo not given),-0.148,0.235 (inactive),0.51 (inactive),0.182 (inactive),-0.439 (inactive),-0.0377,-0.0695,-0.45,-0.231,-0.881,-0.664 (inactive),-0.101,0.994 (inactive),-0.152 (inactive),-0.969 (inactive),-0.214 (inactive),-0.466,-4.27 (inactive),-2.63 (inactive),-3.08
C=C(CCCC)C(=O)CC[C@@H](OC(=O)c1ccccc1-c1ccccc1C(=O)O)c1ccccc1OCCO,0.0726,-1.62 (inactive),-0.131 (inactive),6.69 (inactive),2.06 (inactive),-0.34,-0.157,1.21,0.818,1.56,0.414 (inactive),-0.0003,6.1 (inactive),0.148 (inactive),-0.138 (inactive),-1.14 (inactive),0.332,1.78 (inactive),0.0357 (inactive),-1.39
